# The supplement of paper PMC10037445
# Over roughly 2,900 compounds, “NF-kB SEAP reporter activity, fold change vs agonist alone” has its median near 0.99; the highest 2% begin near 2.6. This excerpt belongs to a sample that is enriched for the highest values.
# Columns and labels:
# RAW-Dual [1] = test: NF-kB SEAP reporter activity, fold change vs agonist alone; cytotoxicity flag (confluency mask): not cytotoxic; higher = enhanced NF-kB activity
# Outline: (§1)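 RAW-Dual macrophages were seeded in DMEM at 50,000 cells/well in 384-well plates, given 50 nL of library stock by pin tool, and given a PRR agonist 1 h later. Plates were held at 37 °C, 5% CO2 for 20 hours, after which supernatant was read for IRF by QuantiLuc luminescence and for NF-κB by QuantiBlue absorbance at 620 nm. Reporter activity is expressed as fold change over wells that received agonist alone. A well was called cytotoxic when IncuCyte confluency fell below 70% of agonist controls in both mask sets.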
# RAW-Dual [2] = test: NF-kB SEAP reporter activity, fold change vs agonist alone; higher = enhanced NF-kB activity; conditions: library stock concentration (final ~1000-fold dilution): 10 mM
# Outline: as §1
# RAW-Dual [3] = test: NF-kB SEAP reporter activity, fold change vs agonist alone; cytotoxicity flag (confluency mask): cytotoxic (confluency <70% of control); higher = enhanced NF-kB activity
# Outline: as §1
# [4] = agonist: ODN 1826 (TLR9) 0.5 ug/mL
# [5] = agonist: Pam2CSK4 (TLR2/6) 0.1 ug/mL
# [6] = agonist: Pam3CSK4 (TLR2/1) 0.1 ug/mL
# [7] = cytotoxicity flag (confluency mask): not cytotoxic, agonist: Imiquimod (TLR7) […]
# [8] = cytotoxicity flag (confluency mask): not cytotoxic, agonist: MPLA (TLR4) […]
# [9] = cytotoxicity flag (confluency mask): cytotoxic (confluency <70% of control), agonist: Imiquimod (TLR7) […]
# [10] = cytotoxicity flag (confluency mask): cytotoxic (confluency <70% of control), agonist: MPLA (TLR4) […]
smiles,measurement,setting,value
Cn1cc(CC(N)C(=O)O)c2ccccc21 (stereo not drawn) (library stock concentration (final ~1000-fold dilution): 2 mM),NF-kB SEAP reporter activity,RAW-Dual [1]; agonist: LPS (TLR4) 0.1 ug/mL,1.05
same,NF-kB SEAP reporter activity,RAW-Dual [1]; [4],1.22
same,NF-kB SEAP reporter activity,RAW-Dual [1]; [5],1.19
same,NF-kB SEAP reporter activity,RAW-Dual [1]; [6],1.05
COc1ccc(CCC(=O)N(c2nccc3ccccc23)C2CCCNC2)cc1 (stereo not drawn) (library stock concentration (final ~1000-fold dilution): 10 mM),NF-kB SEAP reporter activity,RAW-Dual [1]; agonist: LPS (TLR4) 0.1 ug/mL,1.05
same,NF-kB SEAP reporter activity,RAW-Dual [1]; [4],0.84
same,NF-kB SEAP reporter activity,RAW-Dual [1]; [5],1.09
same,NF-kB SEAP reporter activity,RAW-Dual [1]; [6],1.08
COc1ccc(CCC(=O)N(c2nccc3ccccc23)C2CCCNC2)cc1 (stereo not drawn),NF-kB SEAP reporter activity,RAW-Dual [2]; [7],1.07
same,NF-kB SEAP reporter activity,RAW-Dual [2]; [8],1.29
CS(=O)(=O)c1cccc(CC(NC(=O)c2c(Cl)cc3c(c2Cl)CCN(C(=O)c2ccc4ccoc4c2)C3)C(=O)O)c1 (stereo not drawn),NF-kB SEAP reporter activity,RAW-Dual [2]; [7],0.947
same,NF-kB SEAP reporter activity,RAW-Dual [2]; [8],1.04
CS(=O)(=O)c1cccc(CC(NC(=O)c2c(Cl)cc3c(c2Cl)CCN(C(=O)c2ccc4ccoc4c2)C3)C(=O)O)c1 (stereo not drawn) (library stock concentration (final ~1000-fold dilution): 10 mM),NF-kB SEAP reporter activity,RAW-Dual [1]; agonist: LPS (TLR4) 0.1 ug/mL,0.994
same,NF-kB SEAP reporter activity,RAW-Dual [1]; [4],1
same,NF-kB SEAP reporter activity,RAW-Dual [1]; [5],1.03
same,NF-kB SEAP reporter activity,RAW-Dual [1]; [6],0.941
O=[N+]([O-])c1ccc(S(=O)(=O)N2CCN(c3ccnc4cc(Cl)ccc34)CC2)c([N+](=O)[O-])c1,NF-kB SEAP reporter activity,RAW-Dual [2]; [9],0.787
same,NF-kB SEAP reporter activity,RAW-Dual [2]; [10],0.37
O=[N+]([O-])c1ccc(S(=O)(=O)N2CCN(c3ccnc4cc(Cl)ccc34)CC2)c([N+](=O)[O-])c1 (library stock concentration (final ~1000-fold dilution): 10 mM),NF-kB SEAP reporter activity,RAW-Dual [3]; agonist: LPS (TLR4) 0.1 ug/mL,0.384
same,NF-kB SEAP reporter activity,RAW-Dual [3]; [4],0.333
same,NF-kB SEAP reporter activity,RAW-Dual [3]; [5],0.229
same,NF-kB SEAP reporter activity,RAW-Dual [3]; [6],0.196
O=C(/C=C/c1cccc(S(=O)(=O)Nc2ccccc2)c1)NO,NF-kB SEAP reporter activity,RAW-Dual [2]; [9],2.39
same,NF-kB SEAP reporter activity,RAW-Dual [2]; [10],2.58
Cn1cc(/C=C/C(=O)c2cccc(F)c2)cc1/C=C/C(=O)NO,NF-kB SEAP reporter activity,RAW-Dual [2]; [7],0.803
same,NF-kB SEAP reporter activity,RAW-Dual [2]; [8],1.06
O=C(/C=C/c1cccc(S(=O)(=O)Nc2ccccc2)c1)NO (library stock concentration (final ~1000-fold dilution): 10 mM),NF-kB SEAP reporter activity,RAW-Dual [3]; agonist: LPS (TLR4) 0.1 ug/mL,5.83
same,NF-kB SEAP reporter activity,RAW-Dual [3]; [4],2.3
same,NF-kB SEAP reporter activity,RAW-Dual [3]; [5],0.848
same,NF-kB SEAP reporter activity,RAW-Dual [3]; [6],1.76
COc1cccc(NC(=O)/C=C/c2ccc(Cl)cc2)c1 (library stock concentration (final ~1000-fold dilution): 10 mM),NF-kB SEAP reporter activity,RAW-Dual [1]; agonist: LPS (TLR4) 0.1 ug/mL,1.18
same,NF-kB SEAP reporter activity,RAW-Dual [1]; [4],0.828
same,NF-kB SEAP reporter activity,RAW-Dual [1]; [5],0.682
same,NF-kB SEAP reporter activity,RAW-Dual [1]; [6],0.711
Cn1cc(/C=C/C(=O)c2cccc(F)c2)cc1/C=C/C(=O)NO (library stock concentration (final ~1000-fold dilution): 10 mM),NF-kB SEAP reporter activity,RAW-Dual [1]; agonist: LPS (TLR4) 0.1 ug/mL,1.26
same,NF-kB SEAP reporter activity,RAW-Dual [1]; [4],0.787
same,NF-kB SEAP reporter activity,RAW-Dual [1]; [5],0.605
same,NF-kB SEAP reporter activity,RAW-Dual [1]; [6],0.528
